In PubChem BioAssay:
The source made the active and inactive calls.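 The calls were made as follows: active = thallium flux through the channel raised or lowered by more than 3 SD from vehicle-only wells, actives on both sides; inactive = the rest.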

What was measured:
Test in all cases: modulators of BK channel variants, profiling panel, selectivity assay, cell-based, U2OS BacMam, thallium flux, beta subunits (AID 1259406);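 also: initial slope of Thallos dye fluorescence rise after thallium is added; log ratio against the mean of 0.3% DMSO vehicle wells on the same plate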
F380Y = settings: at 30 µM
F380Y/beta1 = settings: at 30 µM
F380Y/beta2Delta = settings: at 30 µM
F380Y/beta4 = settings: at 30 µM
[1] = molecular target: Calcium-activated potassium channel subunit alpha-1 (Homo sapiens) + Leucine-rich repeat-containing protein 26 (Homo sapiens) (UniProt Q12791+Q2I0M4); settings: F380Y/Slo1WT/gamma1, at 30 µM
Chain of Calcium-activated potassium channel subunit alpha-1 (Homo sapiens) + Leucine-rich repeat-containing protein 26 (Homo sapiens) (Q2I0M4 whole entry, looked up, one chain of several): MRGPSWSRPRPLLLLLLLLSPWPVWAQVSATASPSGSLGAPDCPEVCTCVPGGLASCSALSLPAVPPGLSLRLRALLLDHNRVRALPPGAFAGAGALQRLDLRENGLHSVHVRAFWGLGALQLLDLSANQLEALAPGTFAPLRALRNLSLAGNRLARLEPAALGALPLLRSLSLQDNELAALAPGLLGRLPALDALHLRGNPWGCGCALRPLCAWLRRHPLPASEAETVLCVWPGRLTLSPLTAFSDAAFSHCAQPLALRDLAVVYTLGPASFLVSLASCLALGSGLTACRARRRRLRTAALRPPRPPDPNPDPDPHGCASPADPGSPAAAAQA

R275C = settings: at 30 µM
R275C/beta1 = settings: at 30 µM
R275C/beta2Delta = settings: at 30 µM
R275C/beta4 = settings: at 30 µM
R275C/Slo1WT/beta2 = settings: at 30 µM

Measured: log fold change Tl+ flux

Cc1noc(C=Cc2sccc2C2OCCO2)c1[N+](=O)[O-]
inactive: F380Y 0.00373 | F380Y/beta1 0.00792 | F380Y/beta2Delta -0.0403 | F380Y/beta4 -0.0687 | [1] -0.0936 | R275C 0.00445 | R275C/beta1 -0.0604 | R275C/beta2Delta -0.0701 | R275C/beta4 -0.00776 | R275C/Slo1WT/beta2 -0.000775

C#CC1(NC(=O)c2ccc(-c3ccc(CC)cc3)cc2)CCCCC1
inactive: F380Y 0.0109 | F380Y/beta1 0.0082 | F380Y/beta2Delta 0.0141 | F380Y/beta4 0.0366 | [1] 0.047 | R275C 0.0116 | R275C/beta1 -0.0162 | R275C/beta2Delta -0.00151 | R275C/beta4 0.0306 | R275C/Slo1WT/beta2 -0.00603

CCOC(=O)Cn1c(-c2c(Cl)cccc2Cl)noc1=O
inactive: F380Y 0.00248 | F380Y/beta1 -0.00728 | F380Y/beta2Delta -0.0091 | F380Y/beta4 -0.00368 | [1] -0.0669 | R275C 0.0179 | R275C/beta1 -0.00444 | R275C/beta2Delta 0.0184 | R275C/beta4 -0.018 | R275C/Slo1WT/beta2 0.00072

Cc1ccc(C(=O)c2c(-c3ccccc3)cc(-c3ccccc3)c3c2C(=O)CCC3)cc1
inactive: F380Y 0.0109 | F380Y/beta1 -0.036 | F380Y/beta2Delta 0.0354 | F380Y/beta4 -0.0286 | [1] -0.0641 | R275C 0.0312 | R275C/beta1 -0.0154 | R275C/beta2Delta 0.00863 | R275C/beta4 -0.00364 | R275C/Slo1WT/beta2 -0.0497

COC(=O)c1cc(-c2nc(-c3ccc(Cl)cc3Cl)cs2)c(SC)s1
inactive: F380Y -0.0122 | F380Y/beta1 -0.00509 | F380Y/beta2Delta 0.0439 | F380Y/beta4 0.00731 | [1] 0.00703 | R275C -0.00909 | R275C/beta1 -0.0387 | R275C/beta2Delta 0.0331 | R275C/beta4 -0.0197 | R275C/Slo1WT/beta2 -0.00912

CCCOc1ccccc1C=NNC(=S)Nc1ccc(C)c(C)c1
inactive: F380Y 0.0357 | F380Y/beta1 0.0157 | F380Y/beta2Delta 0.00918 | F380Y/beta4 0.0274 | [1] -0.0242 | R275C -0.0214 | R275C/beta1 0.0271 | R275C/beta2Delta -0.0014 | R275C/beta4 0.00171 | R275C/Slo1WT/beta2 0.0415

Cc1cc2c(NC(=O)c3ccccc3C(=O)O)cccc2nn1
active: F380Y/beta1 0.714
inactive: F380Y -0.0132 | F380Y/beta2Delta -0.0393 | F380Y/beta4 0.0303 | [1] 0.0158 | R275C 0.0158 | R275C/beta1 -0.0051 | R275C/beta2Delta -0.00027 | R275C/beta4 -0.0138 | R275C/Slo1WT/beta2 -0.00217

O=C(CC(=O)NNC(=O)c1ccc(F)cc1)NNC(=O)c1ccc(F)cc1
inactive: F380Y 0.0677 | F380Y/beta1 -0.0109 | F380Y/beta2Delta 0.0456 | F380Y/beta4 -0.0066 | [1] -0.0103 | R275C -0.0271 | R275C/beta1 0.0179 | R275C/beta2Delta 0.0309 | R275C/beta4 -0.00647 | R275C/Slo1WT/beta2 -0.086

CC1(C)CCc2cc(C=NNC(=O)c3cccc(Cl)c3Cl)ccc2O1
inactive: F380Y -0.00742 | F380Y/beta1 0.0223 | F380Y/beta2Delta -0.00817 | F380Y/beta4 0.0599 | [1] 0.0181 | R275C -0.00408 | R275C/beta1 0.0163 | R275C/beta2Delta -0.000312 | R275C/beta4 -0.0646 | R275C/Slo1WT/beta2 0.00986

C#Cc1cccc(NS(=O)(=O)c2ccc(Cl)c(Cl)c2)c1
inactive: R275C -0.0107 | R275C/Slo1WT/beta2 -0.0633
active: F380Y 0.107 | F380Y/beta1 0.533 | F380Y/beta2Delta 0.116 | F380Y/beta4 0.222 | [1] 0.182 | R275C/beta1 0.291 | R275C/beta2Delta 0.158 | R275C/beta4 0.196

CSc1nc(N)nc(-c2cccs2)n1
inactive: F380Y 0.02 | F380Y/beta1 0.0489 | F380Y/beta2Delta 0.0165 | F380Y/beta4 0.0265 | [1] 0.0393 | R275C -0.0182 | R275C/beta1 0.00143 | R275C/beta2Delta 0.042 | R275C/beta4 0.0144 | R275C/Slo1WT/beta2 0.0475

Cc1c(Br)sc2sc(-c3ccnc(SCc4ccccc4)n3)c(C)c12
inactive: F380Y -0.00256 | F380Y/beta1 -0.0227 | F380Y/beta2Delta -0.00739 | F380Y/beta4 -0.0356 | [1] 0.0451 | R275C -0.000555 | R275C/beta1 -0.0282 | R275C/beta2Delta 0.0157 | R275C/beta4 -0.00767 | R275C/Slo1WT/beta2 -0.00994

CCOC(=O)c1cnn(C(=O)c2ccc(-n3c(C)ccc3C)cc2)c1N
inactive: F380Y -0.0269 | F380Y/beta1 -0.0106 | F380Y/beta2Delta -0.0157 | F380Y/beta4 -0.067 | [1] 0.00537 | R275C -0.0135 | R275C/beta1 -0.0219 | R275C/beta2Delta 0.0233 | R275C/beta4 -0.00435 | R275C/Slo1WT/beta2 0.0525

O=[N+]([O-])c1cnc(Sc2nccc(-c3cccnc3)n2)s1
inactive: F380Y -0.00331 | F380Y/beta1 0.0246 | F380Y/beta2Delta -0.0191 | F380Y/beta4 0.00729 | [1] -0.074 | R275C 0.0275 | R275C/beta1 0.026 | R275C/beta2Delta -0.0186 | R275C/beta4 0.0146 | R275C/Slo1WT/beta2 -0.0189

O=c1n(-c2ccccc2)c(=O)n2n1C1CCC2C1
inactive: F380Y -0.0367 | F380Y/beta1 -0.0272 | F380Y/beta2Delta -0.00637 | F380Y/beta4 0.0475 | [1] -0.00381 | R275C 0.0483 | R275C/beta1 0.0201 | R275C/beta2Delta 0.00605 | R275C/beta4 -0.0283 | R275C/Slo1WT/beta2 0.0498

Cc1ccc(NC(=S)NCCO)cc1
inactive: F380Y 0.021 | F380Y/beta1 0.0481 | F380Y/beta2Delta 0.0272 | F380Y/beta4 -0.0116 | [1] -0.000511 | R275C 0.0409 | R275C/beta1 -0.0306 | R275C/beta2Delta -0.0145 | R275C/beta4 0.0201 | R275C/Slo1WT/beta2 0.0248

NC(C=Cc1cc(C(F)(F)F)cc(C(F)(F)F)c1)=NOC(=O)c1c(F)cccc1F
inactive: F380Y -0.0565 | F380Y/beta1 0.0127 | F380Y/beta2Delta -0.0278 | F380Y/beta4 -0.0864 | [1] -0.0341 | R275C -0.0159 | R275C/beta1 -0.0569 | R275C/beta2Delta -0.0168 | R275C/beta4 0.0381 | R275C/Slo1WT/beta2 0.0436

Cc1ccccc1S(=O)(=O)NCc1ccc(N2CCN(C)CC2)cc1
inactive: F380Y -0.0156 | F380Y/beta1 -0.00969 | F380Y/beta2Delta 0.0214 | F380Y/beta4 0.0231 | [1] 0.0153 | R275C -0.00175 | R275C/beta1 0.0272 | R275C/beta2Delta 0.0013 | R275C/beta4 0.0244 | R275C/Slo1WT/beta2 -0.0187

Cc1cc(NC(=S)N2CCCCCC2)ccc1Br
active: R275C/beta4 0.081
inactive: F380Y -0.0478 | F380Y/beta1 0.0387 | F380Y/beta2Delta -0.0137 | F380Y/beta4 -0.0575 | [1] -0.0699 | R275C 0.0117 | R275C/beta1 -0.00715 | R275C/beta2Delta -0.0104 | R275C/Slo1WT/beta2 -0.00913

N#CC(CCC(=O)O)(CCC(=O)O)S(=O)(=O)c1ccccc1
inactive: F380Y 0.0317 | F380Y/beta1 0.000152 | F380Y/beta2Delta -0.0465 | F380Y/beta4 -0.00447 | [1] 0.0235 | R275C 0.0374 | R275C/beta1 0.0216 | R275C/beta2Delta 0.0211 | R275C/beta4 -0.014 | R275C/Slo1WT/beta2 0.0459

O=C(Nc1csc(Cc2c(Cl)cccc2Cl)n1)NN1CCOCC1
active: F380Y/beta4 0.11
inactive: F380Y 0.0786 | F380Y/beta1 0.0031 | F380Y/beta2Delta 0.0515 | [1] -0.0174 | R275C -0.0115 | R275C/beta1 0.0073 | R275C/beta2Delta 0.0159 | R275C/beta4 0.00549 | R275C/Slo1WT/beta2 -0.0281

O=C(Nc1ccc(F)cc1)N1CCN(Cc2ccccc2)CC1
active: R275C/beta4 0.0882
inactive: F380Y 0.0438 | F380Y/beta1 0.00516 | F380Y/beta2Delta 0.00491 | F380Y/beta4 0.032 | [1] 0.0285 | R275C 0.0233 | R275C/beta1 0.0689 | R275C/beta2Delta -0.00966 | R275C/Slo1WT/beta2 0.000608

N=C(N)Cc1c(Cl)cccc1Cl
inactive: F380Y 0.017 | F380Y/beta1 0.00557 | F380Y/beta2Delta -0.000365 | F380Y/beta4 -0.0202 | [1] -0.0432 | R275C 0.0228 | R275C/beta1 0.0441 | R275C/beta2Delta 0.028 | R275C/beta4 0.0274 | R275C/Slo1WT/beta2 0.00537

Cc1cc2c(cc1C)CSC(c1ccco1)SC2
inactive: F380Y -0.0256 | F380Y/beta1 0.0185 | F380Y/beta2Delta 0.0283 | F380Y/beta4 -0.0391 | [1] 0.00632 | R275C -0.00435 | R275C/beta1 0.035 | R275C/beta2Delta 0.055 | R275C/beta4 0.0187 | R275C/Slo1WT/beta2 -0.0173

Cc1nc(-c2ccccc2)sc1C(=O)NC(=O)c1ccccc1O
inactive: F380Y 0.0264 | F380Y/beta1 0.0766 | F380Y/beta2Delta 0.0338 | F380Y/beta4 0.00645 | R275C 0.0501 | R275C/beta1 0.0519 | R275C/beta2Delta 0.07 | R275C/beta4 0.078 | R275C/Slo1WT/beta2 0.011
active: [1] 0.146

CCOC(=O)C(C#N)=CNc1ccccc1OC(F)(F)F
inactive: F380Y -0.00694 | F380Y/beta1 -0.036 | F380Y/beta2Delta 0.0178 | F380Y/beta4 0.027 | [1] -0.0183 | R275C -0.0335 | R275C/beta1 -0.00201 | R275C/beta2Delta -0.00638 | R275C/beta4 -0.0357 | R275C/Slo1WT/beta2 -0.0488
